HT1080NT lethal: qHTS for induction of synthetic lethality in tumor cells producing 2HG: qHTS for the HT-1080-NT fibrosarcoma cell line. HT-1080-NT fibrosarcoma viability, CellTiter-Glo ATP luminescence, 48 h. Potency, µM (series often up to 46.1 µM), for inactives: at the top dose activity, negative = less viability, actives largely listed as cytotoxic. 1.6% of 360,000 active;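 note: NT is the 2HG producing partner of a matched IDH1 knockdown line; potency is the fitted concentration of half-maximal effect; 0% = DMSO-treated cells and -100% = media-only wells without cells; nearly all actives have a fitted effect of over 55% in size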
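A 48-hour cytotoxicity screen used HT-1080-NT cells plated 2 hours before compound delivery. ATP-based CellTiter-Glo luminescence measured viability, normalized to DMSO and no-cell controls.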
HT1080 IDH1KD tx: qHTS for induction of synthetic lethality in tumor cells producing 2HG: qHTS for the HT-1080-IDH1KD cell line | HT-1080 IDH1 knockdown viability, ATP luminescence, 48 h | Potency, µM (top dose mostly 46.1 µM), for inactives: at the highest dose activity, negative = toxicity, most hits filed as cytotoxic | 2% of 360,000 active | AID 686971, 2013;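 note: potency is the fitted concentration of half-maximal effect; 0% = DMSO wells and -100% = cell-free medium wells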
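Cytotoxicity counter-line: IDH1KD HT-1080, 48 h, CellTiter-Glo. Curves classed by r2, magnitude and activity.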
TDP1 cell noCPT: qHTS for Inhibitors of human tyrosyl-DNA phosphodiesterase 1 (TDP1): qHTS in cells in absence of CPT | DT40 Tdp1-/- hTDP1 cells, no CPT, ATP luminescence, 48 h | 15% of 420,000 active | Potency, µM (highest dose often 46.2 µM), without a hit: at the highest dose activity change, negative = growth inhibition, hits mostly inhibitors; note: potency is the fitted concentration of half-maximal effect; nearly all actives have a fitted effect of over 55% in size
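A cellular qHTS used chicken DT40 cells lacking endogenous Tdp1 but carrying stably transfected human TDP1. Compounds were applied without camptothecin, and cell growth kinetics were judged by ATP-dependent luminescence after ≥48 hr.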
IL1B secr inh: qHTS for Inhibitors of Inflammasome Signaling: IL-1-beta AlphaLISA Primary Screen | THP-1 LPS/ATP IL-1B secretion, AlphaLISA, 16 h; stronger effect = lower value | activity change, % at 57.5 µM | 4.7% of 360,000 active; in the data active = activity change below about -50%; inconclusive = mostly about -30% to -49%
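Secreted IL-1B measured by AlphaLISA bead assay after 16 h compound exposure of THP-1 cells; compounds (final up to 57.5 uM) added 1 h before LPS (250 ng/mL) and ATP (1.25 mM) stimulation; lower signal means less secretion.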
DT40 TDP1 CPT: qHTS for Inhibitors of human tyrosyl-DNA phosphodiesterase 1 (TDP1): qHTS in cells in presence of CPT; chicken DT40 Tdp1-/-;hTDP1 cells + 20 nM CPT, ATP luminescence, 48 h; Potency, µM (highest dose often 46.2 µM), for the others: top-dose activity change, negative = growth inhibition, actives largely listed as inhibitors; 12% of 420,000 active; note: potency is the fitted concentration of half-maximal effect; nearly all actives have a fitted effect of over 55% in size
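Chicken DT40 Tdp1-/- cells complemented with human TDP1, 400 cells/well, exposed to compounds plus 20 nM camptothecin for at least 48 h at 37 C; viability read as ATP content by CellTiter-Glo luminescence.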
The depositor's hits bear a star; i = inactive; ? = inconclusive; . = no result given; ! = not confirmed by another sample. Shown are actives, neighbours in structure and some others; about 19% of the full set was active somewhere. Unless noted, calls come from the whole dose curve; as a rule, active = well fitted curve in the direction sought with a large enough effect; inconclusive = small, poorly fitted or top-dose-only effect, or another doubt; inactive = no such curve, though single readings can be large; an effect the other way counts as inactive or inconclusive. Unless noted, % is set by controls: 0 for no effect and ±100 for the full control effect.

SMILES	HT1080NT lethal	HT1080 IDH1KD tx	TDP1 cell noCPT	IL1B secr inh	DT40 TDP1 CPT
CN(CC(=O)Nc1cccc(F)c1)C(=O)CCCN1C(=O)c2cccc3cccc(c23)C1=O	-10.0%	-9.2%	?	-65.1*	?
CCN(C1CCCCC1)S(=O)(=O)CCNC(=O)c1ccccc1	8.2%	14.8%	?	4.8	-5.6%
Cc1ccc(Cl)cc1N1CCN(C(=O)CN(C2CCCCC2)S(C)(=O)=O)CC1	-7.4%	20.6µM*	8.2µM*	?	14.6µM*
Cc1cccc(NC(=S)N2CCC(NC(=O)c3ccco3)CC2)c1	14.0%	11.7%	-26.8%	-6.3	7.7%
Cc1nc2ccc(NC(=O)c3cccs3)cc2c(=O)n1Cc1ccc(Cl)cc1	6.31µM*	?	?	-92.3*	18.4µM*
CCN(CC)S(=O)(=O)c1ccc2[nH]c(=O)cc(C(=O)Nc3ccccc3N3CCOCC3)c2c1	10.1%	7.8%	10.8%	-3.8	1.6%
O=C(CCCc1ccccc1)N=C1SC2CS(=O)(=O)CC2N1c1ccccc1F (stereo unspecified)	1.8%	3.6%	1.6%	43.6	3.7%
CCSc1nc2c([nH]c3ccccc32)c(=O)n1-c1ccc(OC)cc1	.	.	-22.4%	.	-16.2%
CC1CCN(C2=NC(=O)/C(=C/c3cccc(O)c3)S2)CC1	-20.6%	-4.3%	?	-75.2*	?
COc1ccc(Nc2ncccc2C(=O)Nc2ccccc2)cc1	-3.9%	-24.9%	29.1µM*	-13.1	23.1µM*
COc1ccc(C(=O)N/C(=C\c2ccco2)C(=O)OCc2ccco2)cc1	-12.0%	3.2%	?	6.1	-16.3%
Oc1cc(O)cc(/C=C/c2ccc(O)c(O)c2)c1	?	?	0.651µM*	-1.8	10.3µM*!
Cc1ccc(NC(=O)NCCc2c(C)nn(C)c2C)cc1Cl	.	.	23.1µM*	.	?
N#CC(C#N)=C1C=CC=CN1/C(=C\c1ccco1)C(=O)c1ccccc1	?	?	1.46µM*	-98.3*	1.3µM*
O=C(CN1C2CCCC1CC(NC(=O)C1CCCCC1)C2)Nc1ccccc1 (stereo unspecified)	-16.4%	0.4%	?	16.7	14.6µM*
CC(C)(C)NC(=O)c1cc(-c2ccc3c(c2)OCO3)nc2ccccc12	-5.9%	6.0%	-27.2%	i	4.6%
CCCCSCCCNC(=O)c1cn(CC)c2ccc(S(=O)(=O)N(C)C3CCCCC3)cc2c1=O	.	.	16.4µM*	.	?
CN(CCOc1ccccc1)CC(O)COc1ccccc1 (stereo unspecified)	-6.0%	-9.0%	?	-10.1	?
CCCCC(=O)N1CCCC(c2nc(-c3cccc(OC)c3)no2)C1 (stereo unspecified)	-0.1%	6.9%	14.6µM*	-2.2	?
CC1CN(Cc2cc(=O)[nH]c(C(C)C)n2)CC(C)O1 (stereo unspecified)	0.2%	0.8%	-4.9%	-7.3	16.4%
Cc1ccc(NC(=O)c2cccc(S(=O)(=O)Nc3c(C)n(C)n(-c4ccccc4)c3=O)c2)cc1C	2.8%	6.3%	-7.9%	3.1	1.2%
CC(C)CNC(=O)c1cccc(NC(=O)c2ccc(NC(=O)c3ccco3)cc2)c1	?	?	?	1.8	?
Cc1ccc(/C=C2/NC(=O)N(Cc3ccccc3)C2=O)o1	-1.3%	-4.5%	23.1µM*	-0.1	16.4µM*
Cc1cccc(NC(=O)c2sc(Cl)nc2-c2ccccc2)c1	-0.9%	-11.8%	18.4µM*	0.0	?
CC(=O)c1ccc(NC(=O)C(C)n2nc(-c3ccccc3)c3cc(Cl)ccc32)cc1 (stereo unspecified)	-23.4%	-27.8%	16.4µM*	.	?
SMILES	HT1080NT lethal	HT1080 IDH1KD tx	TDP1 cell noCPT	IL1B secr inh	DT40 TDP1 CPT
CCOC(=O)N1CCN(C(=O)CSCC(=O)N=c2sc3cc(OC)ccc3n2C)CC1	7.2%	7.6%	?	20.9	?
COc1ccc(COC(=O)c2cccc(S(=O)(=O)N3CCN(C(C)=O)CC3)c2)cc1	-2.1%	-8.7%	20.6µM*	8.2	?
COCCN1CCN(C(=O)C2CCC(=O)N(Cc3cccc(C(F)(F)F)c3)C2)CC1 (stereo unspecified)	0.5%	7.4%	4.8%	0.0	-4.3%
C=C1CCc2c([nH]c3ccc(OCC(C)C)cc23)C1=O	7.31µM*	13µM*	0.92µM*	-98.8*	0.82µM*
COc1cccc(CN(C)CC2CCCN(CCc3ccccc3C)C2)c1 (stereo unspecified)	?	?	18.4µM*	-25.5	?
CSC[C@H]1CN(c2ccccc2)C(=O)[C@@H]1CC(=O)Nc1ccccc1	12.0%	5.1%	?	-4.2	?
O=C(Nc1cccc(Cl)c1)c1cc(N=Nc2ccc([N+](=O)[O-])cc2Cl)ccc1O	-13.2%	-16.8%	2.59µM*	23.3	5.17µM*
COc1ccc(C(CNC(=O)CN2C(=O)NC3(CCCC3)C2=O)N(C)C)cc1 (stereo unspecified)	12.9%	-1.5%	5.0%	7.1	-2.1%
CCc1ccc(/C=C/C(=O)c2cc(Br)ccc(=O)c2O)cc1	20.6µM*	?	5.17µM*	-1.5	3.26µM*
Cc1cccc2nc(CNC(=O)C3CCC(=O)N(Cc4ccccc4F)C3)cn12 (stereo unspecified)	3.1%	8.7%	-1.9%	3.4	10.7%
CC(=O)OCC1CC(COC(C)=O)C(COC(C)=O)CC1COC(C)=O (stereo unspecified)	9.4%	0.2%	-11.4%	0.7	-25.4%
Cc1cc(C)nc(SC2=CS(=O)(=O)c3ccccc32)n1	23.1µM*	?	18.4µM*	-97.7*	?
